In PubChem BioAssay (Tox21):
Records with an inconclusive call do not appear. Entries that show only a call come without a potency. Values without a mark were called inactive. Active and inactive are the calls of the source. Unless noted, the call rests on the fitted dose curve; in most records, active means well fitted curve in the direction sought with a large enough effect in the repeat runs; inconclusive means weak or mixed curves; inactive means no such curve, though single readings can be large; an effect the other way counts as inactive or inconclusive.

Columns and labels:
[1] = qHTS assay to identify small molecule antagonists of the thyroid receptor (TR) signaling pathway - cell viability counter screen (AID 743064); settings: GH3.TRE-Luc viability, CellTiter-Fluor, 24 h; series mostly up to 70.3 µM; further: nearly all actives have a fitted effect of over 50% in size; further: potency means the concentration at half of the fitted maximal effect
Outline: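 Same-well viability check: GH3.TRE-Luc cells stimulated with 1 nM T3 alongside test compound for 23.5 h, followed by CellTiter-Fluor fluorescence.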

[2] = qHTS assay to identify small molecule antagonists of the thyroid receptor (TR) signaling pathway (AID 743065); settings: GH3.TRE-Luc, T3-stimulated luciferase inhibition, 23.5 h; series mostly up to 70.3 µM; further: nearly all actives have a fitted effect of over 55% in size; further: potency means the concentration at half of the fitted maximal effect
Outline: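 GH3.TRE-Luc rat pituitary cells (two TREs driving luciferase) were dosed with compound, then stimulated with 1 nM T3 (final) for 23.5 h at 37 C. ONE-Glo luminescence was the read-out, with CellTiter-Fluor fluorescence as the cytotoxicity counter-screen.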

[3] = tested on: thyroid hormone receptor (rat, GH3 cells); test: qHTS assay to identify small molecule agonists of the thyroid receptor (TR) signaling pathway (AID 743066; calls by dose curve; further: potency means the concentration at half of the fitted maximal effect); settings: GH3.TRE-Luc cells, TR agonist luciferase, 24 h; series mostly up to 83.9 µM
[4] = qHTS assay to identify small molecule antagonists of the estrogen receptor alpha (ER-alpha) signaling pathway - cell viability counter screen (AID 743074; calls by dose curve;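 further: HEK293 cells carrying ER-alpha-UAS-bla reporter stimulated with 17beta-estradiol; nearly all actives have a fitted effect of over 45% in size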); settings: ERalpha-bla HEK293 viability, CellTiter-Glo luminescence, 18 h; series mostly up to 69.4 µM
[5] = qHTS assay to identify small molecule antagonists of the estrogen receptor alpha (ER-alpha) signaling pathway using the BG1 cell line - cell viability counter screen (AID 743081); settings: BG1Luc4E2 viability, CellTiter-Fluor, 22 h; series mostly up to 70.3 µM;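 further: compound given together with 17beta-estradiol as the ER stimulus; nearly all actives have a fitted effect of over 45% in size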
[6] = qHTS assay to identify small molecule that activate the aryl hydrocarbon receptor (AhR) signaling pathway - cell viability counter screen (AID 743086); settings: HepG2-AhR-luc viability, CellTiter-Fluor, 24 h; series mostly up to 70.3 µM;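 further: HepG2 liver cells carrying the AhR DRE luciferase reporter; nearly all actives have a fitted effect of over 45% in size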
Outline: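 HepG2-AhR-luc (HG2L7.5c1) cells, 4000/well, treated 24 h at 37 C with compound; viability measured as CellTiter-Fluor fluorescence after 30 min in the same wells as the luciferase read.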

[7] = qHTS assay to identify small molecule antagonists of the peroxisome proliferator-activated receptor gamma (PPARg) signaling pathway - cell viability counter screen (AID 743194); settings: PPARg-bla HEK293H viability, CellTiter-Glo luminescence, 17 h; Potency: co-treated with 50 nM rosiglitazone; series mostly up to 62.6 µM; further: nearly all actives have a fitted effect of over 55% in size
Outline: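 Cytotoxicity counter screen in PPARg-bla HEK293H cells, same wells as reporter assay. Compounds plus 50 nM rosiglitazone (final) for 17 h at 37 C, then viability read by CellTiter-Glo luminescence.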

[8] = qHTS assay for small molecule agonists of the antioxidant response element (ARE) signaling pathway - cell viability counter screen (AID 743203; calls by dose curve; further: nearly all actives have a fitted effect of over 55% in size); settings: ARE-bla HepG2 viability, CellTiter-Glo luminescence, 16 h; series mostly up to 73.3 µM
Outline: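 Compounds in DMSO were pinned onto ARE-bla HepG2 cells plated 5 hrs earlier at 2,000 cells/well. Sixteen hours later at 37C/5% CO2, CellTiter-Glo was added and luminescence measured after 30 min at room temperature.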

[9] = qHTS assay for small molecule activators of the heat shock response signaling pathway - cell viability counter screen (AID 743209); settings: HSE-bla HeLa viability, CellTiter-Glo luminescence, 5 h; series mostly up to 62.6 µM; further: nearly all actives have a fitted effect of over 50% in size
Outline: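 Counter screen for cytotoxicity in HeLa HSE-bla reporter cells. Treatment was 5 h at 37 C; viability was detected by luminescent ATP assay (CellTiter-Glo) in the same wells as the beta-lactamase read.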

[10] = qHTS assay for small molecule activators of the heat shock response signaling pathway (AID 743210; active means well fitted activation curve with a large enough effect in the signal ratio in the repeat runs, with a control signal flat, not every such curve was filed as active; the % refers to the signal ratio;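 further: HeLa cells with beta-lactamase reporter driven by heat shock elements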); settings: HeLa HSE-bla reporter, beta-lactamase ratio, 5 h; series mostly up to 62.6 µM
Outline: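 Quantitative high-throughput format using an engineered HeLa line in which heat shock response elements drive beta-lactamase; after 5 h with compound, cells received a B/G FRET substrate and fluorescence was read.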

[11] = qHTS assay for small molecule agonists of the antioxidant response element (ARE) signaling pathway (AID 743202; active means well fitted activation curve with a large enough effect in the signal ratio in the repeat runs, not every such curve was filed as active; the % refers to the signal ratio; further: potency means the concentration at half of the fitted maximal effect); settings: HepG2 ARE-bla reporter, beta-lactamase FRET, 16 h; series mostly up to 73.3 µM
Outline: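 Agonist mode reporter screen: HepG2 cells with ARE-controlled beta-lactamase are incubated with test compounds for 16 h at 37 C, and beta-lactamase activity is measured as fluorescence of cleaved B/G FRET substrate.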

Aromatase (Homo sapiens) = Aromatase (Homo sapiens) (UniProt P11511); test: qHTS assay to identify aromatase inhibitors (AID 743083); settings: MCF-7 aro ERE, testosterone-driven ERE luciferase, 24 h; series mostly up to 70.3 µM; further: nearly all actives have a fitted effect of over 55% in size; further: potency means the concentration at half of the fitted maximal effect
[12] = target: Aryl hydrocarbon receptor (Homo sapiens) (UniProt P35869); test: qHTS assay to identify small molecule that activate the aryl hydrocarbon receptor (AhR) signaling pathway (AID 743085); settings: HepG2 AhR-luc (HG2L7.5c1), luciferase, 24 h; series mostly up to 70.3 µM; further: nearly all actives have a fitted effect of over 15% in size; further: potency means the concentration at half of the fitted maximal effect;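 on activation: HG2L7.5c1 human HepG2 liver cells with stably integrated DRE-driven firefly reporter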
Outline: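 Reporter assay in engineered HepG2 line HG2L7.5c1, whose plasmid carries twenty dioxin responsive elements upstream of firefly luciferase. Treatment lasted 24 h at 37C; ONE-Glo luminescence gauged induction.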

[13] = target: Peroxisome proliferator-activated receptor gamma (Homo sapiens) (UniProt P37231); test: qHTS assay to identify small molecule agonists of the peroxisome proliferator-activated receptor gamma (PPARg) signaling pathway (AID 743094; active means well fitted activation curve with a large enough effect in the signal ratio in the repeat runs, not every such curve was filed as active; the % refers to the signal ratio); settings: HEK293H PPARg-UAS-bla, beta-lactamase FRET ratio, 17 h; series mostly up to 57 µM
Outline: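 Following 5 h plating at 37C, PPARg-bla HEK293H cells receive compound or DMSO for 17 h; fluorescence intensity is recorded after LiveBLAzer B/G loading for 1 h at room temperature.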

[14] = target: Peroxisome proliferator-activated receptor gamma (Homo sapiens) (UniProt P37231); test: qHTS assay to identify small molecule antagonists of the peroxisome proliferator-activated receptor gamma (PPARg) signaling pathway (AID 743191; calls by dose curve; further: nearly all actives have a fitted effect of over 30% in size); settings: HEK293H PPARg-UAS-bla, beta-lactamase ratio, antagonist, 17 h; series mostly up to 62.6 µM
Outline: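 GeneBLAzer PPARg UAS-bla HEK293H cells, 5 h post-plating, exposed to compounds 17 h at 37C. LiveBLAzer B/G FRET substrate added for 1 h at room temperature; beta-lactamase reporter read by fluorescence intensity.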

[15] = qHTS assay to identify aromatase inhibitors - cell viability counter screen (AID 743084); settings: MCF-7 aro ERE viability, CellTiter-Fluor, 24 h; series mostly up to 70.3 µM; further: potency means the concentration at half of the fitted maximal effect
[16] = target: Estrogen receptor (Homo sapiens) (UniProt P03372); test: qHTS assay to identify small molecule agonists of the estrogen receptor alpha (ER-alpha) signaling pathway (AID 743075; calls by dose curve;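 further: HEK293 GripTite cells with ER-alpha and UAS-driven beta-lactamase reporter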); settings: HEK293 ER-alpha-UAS-bla, beta-lactamase FRET ratio, 18 h; series mostly up to 70.1 µM
[17] = qHTS assay to identify small molecule antagonists of the estrogen receptor alpha (ER-alpha) signaling pathway using the BG1 cell line (AID 743080; calls by dose curve;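 further: BG1 cells stimulated with 17beta-estradiol alongside compound; nearly all actives have a fitted effect of over 25% in size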; further: potency means the concentration at half of the fitted maximal effect); settings: BG1Luc4E2 ERE-luciferase antagonist mode, luminescence; series mostly up to 70.3 µM
Outline: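 Endogenous full-length ER-alpha in BG1-Luc-4E2 cells drives a stably integrated 4×ERE luciferase gene; compounds were tested against 17beta-estradiol over 21.5 h, with luminescence and multiplexed viability fluorescence recorded.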

[18] = target: Estrogen receptor (Homo sapiens) (UniProt P03372); test: qHTS assay to identify small molecule agonists of the estrogen receptor alpha (ER-alpha) signaling pathway using the BG1 cell line (AID 743079); settings: BG1Luc4E2 cells, ERE-luciferase agonist, 22 h; at 95 µM (top of the series); further: nearly all actives have a fitted effect of over 20% in size

Sequence of Aromatase (Homo sapiens) (P11511 whole entry, looked up): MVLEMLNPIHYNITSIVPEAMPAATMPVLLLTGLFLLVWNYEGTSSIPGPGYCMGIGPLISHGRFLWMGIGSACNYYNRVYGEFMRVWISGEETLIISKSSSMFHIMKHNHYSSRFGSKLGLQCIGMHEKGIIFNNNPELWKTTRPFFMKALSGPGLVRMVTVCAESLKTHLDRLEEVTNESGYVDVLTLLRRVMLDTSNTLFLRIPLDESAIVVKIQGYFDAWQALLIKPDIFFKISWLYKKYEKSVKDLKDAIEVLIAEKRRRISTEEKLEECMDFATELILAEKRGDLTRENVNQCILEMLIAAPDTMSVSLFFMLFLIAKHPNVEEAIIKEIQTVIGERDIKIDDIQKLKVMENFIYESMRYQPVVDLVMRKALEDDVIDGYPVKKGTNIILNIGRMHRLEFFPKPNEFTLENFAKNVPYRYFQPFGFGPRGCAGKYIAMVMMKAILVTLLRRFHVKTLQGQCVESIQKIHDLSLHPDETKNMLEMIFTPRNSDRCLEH
Sequence of Peroxisome proliferator-activated receptor gamma (Homo sapiens) (P37231 whole entry, looked up): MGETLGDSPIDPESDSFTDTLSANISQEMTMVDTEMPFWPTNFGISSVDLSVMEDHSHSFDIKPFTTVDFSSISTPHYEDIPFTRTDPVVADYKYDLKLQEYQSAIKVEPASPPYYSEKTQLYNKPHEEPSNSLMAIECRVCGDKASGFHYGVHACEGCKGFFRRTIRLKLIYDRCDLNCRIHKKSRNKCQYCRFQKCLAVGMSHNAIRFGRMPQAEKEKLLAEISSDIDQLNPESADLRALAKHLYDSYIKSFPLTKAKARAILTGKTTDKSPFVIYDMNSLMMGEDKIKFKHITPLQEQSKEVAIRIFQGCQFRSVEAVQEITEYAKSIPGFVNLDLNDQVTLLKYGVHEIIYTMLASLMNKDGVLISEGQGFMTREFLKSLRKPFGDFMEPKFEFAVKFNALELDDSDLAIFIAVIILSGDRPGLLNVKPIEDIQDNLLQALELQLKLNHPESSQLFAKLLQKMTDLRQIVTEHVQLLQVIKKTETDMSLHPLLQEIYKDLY
Sequence of Estrogen receptor (Homo sapiens) (P03372 whole entry, looked up): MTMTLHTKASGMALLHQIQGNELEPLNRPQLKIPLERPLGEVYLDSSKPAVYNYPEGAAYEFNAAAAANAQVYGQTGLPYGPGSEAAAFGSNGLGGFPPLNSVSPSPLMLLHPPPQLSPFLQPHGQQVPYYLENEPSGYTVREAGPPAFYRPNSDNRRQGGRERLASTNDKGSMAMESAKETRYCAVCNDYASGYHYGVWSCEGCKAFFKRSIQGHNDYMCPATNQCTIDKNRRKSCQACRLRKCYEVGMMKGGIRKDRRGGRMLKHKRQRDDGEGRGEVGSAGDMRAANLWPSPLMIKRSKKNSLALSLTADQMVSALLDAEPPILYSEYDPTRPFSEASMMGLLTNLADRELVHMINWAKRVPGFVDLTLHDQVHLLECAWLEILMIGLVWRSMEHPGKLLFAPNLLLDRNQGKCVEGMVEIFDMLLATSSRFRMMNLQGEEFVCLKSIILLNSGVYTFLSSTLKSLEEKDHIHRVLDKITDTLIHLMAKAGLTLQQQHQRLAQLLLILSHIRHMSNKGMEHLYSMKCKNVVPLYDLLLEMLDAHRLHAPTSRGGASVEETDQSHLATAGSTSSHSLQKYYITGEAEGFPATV
Sequence of Aryl hydrocarbon receptor (Homo sapiens) (P35869 whole entry, looked up): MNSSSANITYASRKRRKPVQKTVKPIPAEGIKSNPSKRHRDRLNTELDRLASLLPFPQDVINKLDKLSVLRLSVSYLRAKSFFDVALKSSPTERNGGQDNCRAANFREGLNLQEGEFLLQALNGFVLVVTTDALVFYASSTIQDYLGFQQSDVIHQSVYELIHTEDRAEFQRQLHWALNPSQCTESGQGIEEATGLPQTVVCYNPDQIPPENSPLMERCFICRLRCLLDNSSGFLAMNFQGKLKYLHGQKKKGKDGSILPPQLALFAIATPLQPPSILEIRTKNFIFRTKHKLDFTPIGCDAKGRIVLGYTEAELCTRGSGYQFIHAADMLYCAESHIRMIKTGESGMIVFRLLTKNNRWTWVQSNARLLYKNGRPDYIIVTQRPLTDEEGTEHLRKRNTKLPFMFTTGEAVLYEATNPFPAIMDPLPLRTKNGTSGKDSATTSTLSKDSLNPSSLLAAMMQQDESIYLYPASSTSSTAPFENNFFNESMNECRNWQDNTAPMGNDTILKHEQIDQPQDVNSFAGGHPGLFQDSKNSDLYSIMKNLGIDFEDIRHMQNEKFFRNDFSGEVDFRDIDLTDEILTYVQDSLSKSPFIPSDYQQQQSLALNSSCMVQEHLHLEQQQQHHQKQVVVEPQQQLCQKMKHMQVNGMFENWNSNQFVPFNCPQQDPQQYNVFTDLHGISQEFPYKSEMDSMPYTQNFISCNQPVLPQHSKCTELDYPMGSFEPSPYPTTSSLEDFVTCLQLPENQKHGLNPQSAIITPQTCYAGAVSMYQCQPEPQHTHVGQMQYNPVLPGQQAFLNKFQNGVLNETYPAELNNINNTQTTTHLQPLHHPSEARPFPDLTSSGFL

Compound	Potency [1]	Potency [2]	Potency [3]	outcome [4]	Potency [5]	outcome [6]	Potency [7]	Potency [8]	Potency [9]	outcome [10]	Potency [11]	Potency (Aromatase (Homo sapiens))	Potency [12]	outcome [13]	Potency [14]	Potency [15]	Potency [16]	Potency [17]	activation [18] [%]
CC1CCC(=O)O1 (stereo not drawn)	inactive	inactive	inactive	inactive	inactive	inactive	inactive	inactive	inactive	inactive									
COC(=O)COc1ccc(Cl)cc1Cl	inactive	inactive	inactive	inactive	inactive	inactive	inactive	inactive	inactive	inactive	inactive								
O=C(CCN1CC1)OCC(CO)(COC(=O)CCN1CC1)COC(=O)CCN1CC1	inactive	inactive	inactive	inactive	inactive	inactive	inactive	inactive	inactive		inactive	inactive	inactive	inactive	inactive				
CCOP(=O)(OCC)OP(=O)(OCC)OCC	inactive	inactive	inactive	inactive	inactive	inactive	inactive	inactive	inactive	inactive	inactive	inactive	inactive	inactive	inactive	inactive			
COc1cc(OC)nc(Oc2cccc(Oc3nc(OC)cc(OC)n3)c2C(=O)O)n1	inactive	inactive	inactive	inactive	inactive	inactive	inactive		inactive	inactive	inactive	inactive	inactive	inactive	inactive	inactive			
COc1cc(OC)nc(Sc2cccc(Cl)c2C(=O)O)n1	inactive	inactive	inactive	inactive	inactive	inactive	inactive	inactive		inactive	inactive	inactive		inactive	inactive	inactive			
CCS(=O)(=O)CCSP(=O)(OC)OC	inactive	inactive	inactive	inactive	inactive	inactive	inactive	inactive		inactive	8.63 µM (active)	inactive	inactive			inactive			
CN/C(=N\[N+](=O)[O-])NCC1CCOC1 (stereo not drawn)	inactive	inactive	inactive	inactive	inactive	inactive	inactive	inactive	inactive	inactive	inactive	inactive	inactive			inactive			
CC1=C(C(=O)Nc2ccccc2)S(=O)(=O)CCO1	30.6 µM (active)	27.3 µM (active)	inactive	inactive	inactive	inactive		inactive			1.93 µM (active)	48.5 µM (active)				30.6 µM (active)	inactive	76.9 µM (active)	
O=NN1CCCCC1	inactive	inactive	inactive	inactive	inactive	inactive	inactive	inactive	inactive	inactive	inactive	inactive	inactive	inactive	inactive	inactive			
CC1(C)COP(Oc2ccccc2)OC1	inactive	inactive	54.5 µM (active)	inactive	inactive	inactive	inactive	inactive	inactive	inactive		inactive				inactive			
CC(C)(C)C(=O)C(Oc1ccc(Cl)cc1)n1cncn1 (stereo not drawn)	inactive	inactive	inactive	inactive	inactive	inactive	inactive	inactive	inactive		inactive	54.4 µM (active)	48.5 µM (active)	inactive	inactive	inactive			
NC(=O)c1cc([N+](=O)[O-])cc([N+](=O)[O-])c1	inactive	inactive	inactive	inactive	inactive	inactive	inactive	inactive		inactive	23.7 µM (active)	inactive	inactive	inactive	inactive	inactive	inactive	inactive	
CN1CCC(O)(c2ccc(F)cc2)C(C(=O)c2ccc(F)cc2)C1 (stereo not drawn)	21.1 µM (active)	26.6 µM (active)	inactive	inactive	inactive	inactive	inactive	inactive				inactive		inactive	inactive	inactive			
O=C1OC(=O)C2C1C1(Cl)C(Cl)=C(Cl)C2(Cl)C1(Cl)Cl (stereo not drawn)	inactive	inactive	inactive		inactive	inactive	inactive		inactive	inactive	inactive	inactive	inactive	inactive	inactive	inactive	inactive	inactive	-12.2
